Bioassay records as filed in PubChem.
In the library only some 27% were active in any assay of this set; here they are far more common.
CYP2C19 inh = blockers of cytochrome P450 2C19 activity – biochemical, luminescence, ADME assay, primary screen; CYP2C19 Supersomes, luciferin-H EGE luminescence, 30 min; P33261; AID 778, 2007; 21% of 96,000 active; inhibition, % at 5 µM;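 active means CYP2C19 inhibition above a set limit at 5 µM in the primary screen, cut at about 50% in these data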;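 further: plate controls were negative control wells for no effect and 2.5 mM tranylcypromine positive control for full effect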
Target sequence (P33261 whole entry, looked up): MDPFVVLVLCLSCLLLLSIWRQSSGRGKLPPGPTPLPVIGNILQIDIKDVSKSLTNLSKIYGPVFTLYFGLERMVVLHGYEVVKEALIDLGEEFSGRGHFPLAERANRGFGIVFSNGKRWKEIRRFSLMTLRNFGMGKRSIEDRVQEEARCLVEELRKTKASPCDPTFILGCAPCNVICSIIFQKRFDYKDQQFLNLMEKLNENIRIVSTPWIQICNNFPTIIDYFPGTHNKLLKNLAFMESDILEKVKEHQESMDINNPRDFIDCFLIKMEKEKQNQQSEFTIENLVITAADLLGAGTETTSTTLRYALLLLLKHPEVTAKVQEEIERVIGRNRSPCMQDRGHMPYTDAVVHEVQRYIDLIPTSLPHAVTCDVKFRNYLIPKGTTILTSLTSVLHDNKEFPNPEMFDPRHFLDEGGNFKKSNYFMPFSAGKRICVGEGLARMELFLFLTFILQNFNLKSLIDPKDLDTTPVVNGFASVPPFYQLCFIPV
CYP2C9 inhib = blockers of cytochrome P450 2C9 activity – biochemical, luminescence, ADME assay, primary screen; P11712; inhibition, % at 5 µM; CYP2C9 Supersomes, luciferin-H conversion; 20% of 96,000 active;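 active means blocking of liver enzyme CYP2C9 beyond about 50% at 5 µM, limit read from the data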
CYP2C19 activ = human CYP2C19 activators, primary screen, biochemical, luminescence. Cytochrome P450 2C19 (Homo sapiens), P33261. activation factor at 5 µM. AID 1025, 2008. 96,000 tested, under 10 active. recombinant CYP2C19, luciferin-H EGE luminescence; hits give high values; 0 = fully inhibited enzyme, 1 = untreated enzyme;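 active means activation factor of at least 2 at 5 µM in the primary screen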;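 further: 0 = wells with 2.5 mM tranylcypromine and 1 = vehicle-only wells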
CYP2C9 act = human CYP2C9 activators, primary screen, biochemical, luminescence; Cytochrome P450 2C9 (Homo sapiens), P11712; activation factor at 5 µM; 1.4% of 96,000 active; recombinant CYP2C9, luciferin-H conversion; hits give high values; factor 1 = untreated enzyme, 0 = blocked;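 active means activation factor of 2 or more for CYP2C9 at a 5 µM dose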;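 further: 0 = sulfaphenazole-blocked wells and 1 = vehicle-only wells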
sEH activator = soluble epoxide hydrolase activators, primary screen, biochemical, human sEH; purified human sEH enzymatic activity, activator screen; 0.04% of 91,000 active; activation, % at 2 µM; AID 717, 2007; in the data active means activation above about 37%
sEH inh = soluble epoxide hydrolase inhibitors, primary screen, biochemical, human sEH. inhibition, % at 2 µM. 0.34% of 91,000 active. Bifunctional epoxide hydrolase 2 (Homo sapiens), P34913. AID 707, 2007. recombinant human sEH enzymatic activity assay; in the data active means inhibition above about 80%
An asterisk follows results filed as active; / = not tested or not shown.

SMILES	CYP2C19 inh	CYP2C9 inhib	CYP2C19 activ	CYP2C9 act	sEH activator	sEH inh
CCSc1nnc(-c2cccc(S(=O)(=O)N(C)C)c2)n1-c1cc(OC)ccc1OC	70*	84*	0.3	0.2	5	-3
COc1cc(OC)c(C2C(C#N)=C(N)OC3=C2C(=O)CC(C)(C)C3)cc1OC (stereo unspecified)	21	25	0.8	0.8	-11	13
Cc1nn(C)cc1CNC(=O)c1ccc(Br)o1	14	8	0.9	0.9	2	0
COc1ccc(OC)c(-c2nc(C(N)=O)c3[nH]c(=O)n(-c4ccc(F)cc4)c3n2)c1	18	54*	0.8	0.5	2	2
c1ccc(-c2nc3cnccn3c2Nc2ccc3c(c2)OCCO3)cc1	/	/	/	/	14	-11
O=C(CN1C(=O)c2ccccc2C1=O)Nc1ccccc1C(=O)NC1CCCCCC1	/	/	/	/	-6	10
CCOC(=O)c1[nH]c2ccccc2c1NC(=O)NC1CCCCC1	13	55*	0.9	0.4	9	-9
O=C(NCc1ccccn1)Nc1ccc(Cl)c(Cl)c1	/	/	/	/	3	1
CC(=O)NCCCc1nc2ccccc2n1Cc1ccccc1C	13	-21	0.9	1.2	18	-21
O=C(Nc1ccc(F)cc1)N1CCN(c2ccc3nnc(-c4ccc(F)cc4)n3n2)CC1	50*	55*	0.5	0.4	-23	24
COc1ccc(NC(=O)C(C)Oc2ccc(/C(C)=N\O)cc2)cc1 (stereo unspecified)	81*	66*	0.2	0.3	6	-2
Cc1ccc(C(=O)CC2(O)C(=O)N(CN3CCOCC3)c3ccccc32)cc1 (stereo unspecified)	54*	8	0.5	0.9	-8	8
COc1ccc(NC(=O)c2ccc(C(=O)c3ccccc3)o2)cc1	4	38	1	0.6	-14	11
O=c1ccn(-c2cccc(C(F)(F)F)c2)nc1-c1ccn(-c2ccccc2F)n1	41	69*	0.6	0.3	-5	4
NNC(=O)c1nnn(-c2nonc2N)c1-c1cccs1	30	6	0.7	0.9	-6	9
O=c1cc(CSc2nc3ccccc3[nH]2)c2ccccc2[nH]1	34	38	0.7	0.6	-14	15
Cc1ccc2nc(SCCCCOc3ccccc3)[nH]c2c1	63*	72*	0.4	0.3	-14	15
CC(C)COc1ccc(C(=O)OC2CC(C)(C)OCC2CN(C)C)cc1 (stereo unspecified)	8	16	0.9	0.8	-3	4
CCCN(CCC)CCCNc1ccc2nnc(-c3ccc(F)cc3)n2n1	9	3	0.9	1	1	0
CCCc1n[nH]c2c1/C(=N/O)CC(c1ccccc1)C2 (stereo unspecified)	77*	35	0.2	0.6	1	2
O=S1(=O)CCN2C(c3ccc4c(c3)CCCC4)=CSC2=N1	-3	10	1	0.9	/	/
O=C(Nc1nccs1)C(=O)c1c[nH]c2ccccc12	63*	18	0.4	0.8	-9	11
COc1cc(S(=O)(=O)N(Cc2ccccc2)Cc2ccccn2)ccc1-n1cnnn1	/	/	/	/	16	-12
Cc1ccccc1CN1C(=O)C2(OCCCO2)c2ccccc21	28	-116	0.7	2.2*	-2	-2
Cc1nc(CCNS(=O)(=O)c2cccs2)cs1	34	-12	0.7	1.1	2	2
SMILES	CYP2C19 inh	CYP2C9 inhib	CYP2C19 activ	CYP2C9 act	sEH activator	sEH inh
O=C(NCCOC(=O)c1ccc(Cl)c(S(=O)(=O)N2CCCCC2)c1)c1ccncc1	89*	91*	0.1	0.1	12	-15
Cc1cc2ccccc2c(=O)n1CC(=O)NCC(=O)N1CCN(c2ccccc2F)CC1	-4	-110	1	2.1*	7	-8
CCCCOc1cccc(C(=O)N(Cc2ccco2)C2CCS(=O)(=O)C2)c1 (stereo unspecified)	46	82*	0.5	0.2	10	-11
CC1C(=O)CC(c2ccccc2)N(C)C1c1ccccc1 (stereo unspecified)	100*	90*	0	0.1	-12	15
COc1ccc(/C=C/C(=O)NC(=S)NCCc2ccc(OC)c(OC)c2)cc1	45	30	0.5	0.7	7	-5
O=C(CSc1nnc2c(n1)[nH]c1ccccc12)Nc1ccc2c(c1)OCO2	5	64*	1	0.4	3	-5
COc1ccccc1CNS(=O)(=O)c1cc(C)ccc1OC	90*	-61	0.1	1.6	8	-2
CC(=O)c1cccc(NC(=O)c2ccc(N(Cc3ccccc3C)S(C)(=O)=O)cc2)c1	/	/	/	/	2	3
Cc1nc2c(cc(Oc3ccc(S(=O)(=O)N4CCOCC4)cn3)c3ccsc32)s1	84*	90*	0.2	0.1	/	/
Cc1ccc2c(c1)cc(CN(Cc1ccco1)S(=O)(=O)c1ccccc1)c1nnnn12	11	11	0.9	0.9	-13	15
CCOC(=O)c1cc(-c2ccc(C#N)cc2)nc2c1c(C)nn2CCC#N	11	52*	0.9	0.5	22	-18
COC(=O)Cc1c(C)nc2nc(-c3ccco3)[nH]n2c1=O	/	/	/	/	-3	6
CCOc1ccccc1NS(=O)(=O)c1ccc(Br)s1	95*	26	0.1	0.7	-6	4
Cc1ccc(S(=O)(=O)Nc2ccc(NC(=O)CN3CCCCC3)c(Cl)c2)cc1	71*	100*	0.3	0	-8	8
CCn1c(SCC(=O)Nc2nc(-c3ccc(C)cc3)cs2)nnc1-c1ccccc1O	57*	72*	0.4	0.3	-18	18
Cc1[nH]n(-c2ccccc2)c(=O)c1C1(C(F)(F)F)C(=O)N(c2ccc(F)cc2)C2=C1C(=O)CC(C)(C)C2 (stereo unspecified)	26	78*	0.7	0.2	-32	32
CC(=O)c1c(C)[nH]c(C(=O)N2c3ccccc3CC2C)c1C (stereo unspecified)	77*	78*	0.2	0.2	-4	4
CCc1cc2c(NCCC(=O)O)ncnc2s1	12	12	0.9	0.9	-13	14
Cc1cc(=O)[nH]c(SCc2nnc(-c3ccccc3)o2)n1	0	-5	1	1.1	0	1
N#Cc1c(-c2ccccc2Cl)cc(C2CC2)nc1N	74*	-53	0.3	1.5	15	-13
C=CCn1c(SCC(N)=O)nnc1-c1cccc(Br)c1	21	3	0.8	1	-1	0
c1ccc(-n2nnnc2-c2cnc(-c3ccncc3)nc2-c2cccs2)cc1	/	/	/	/	6	-6
O=C(Oc1nsnc1N1CCOCC1)c1ccccc1	64*	37	0.4	0.6	7	-4
COCCCNC(=O)c1ccc2c(=O)n(Cc3ccc4c(c3)OCO4)c(=S)[nH]c2c1	-1	13	1	0.9	-56	57
O=C(Nc1ccccc1)c1ccc(S(=O)(=O)NCc2ccco2)cc1	-14	-9	1.1	1.1	12	-15
